Assay outcomes from PubChem.
An excerpt weighted towards active compounds, which were near 1.5% of everything screened.
Bcl-xL primary – inhibitors of human Bcl-xL; GST-Bcl-xL / FITC-Bim BH3 peptide fluorescence polarization; inhibition, % at 10.9 µM; 320,000 compounds, 0.7% hits; AID 2129;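 active = inhibition above the mean of all tested compounds plus 3 SD, cutoff set per campaign, cut at about 30% in these data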;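 also: 0% = DMSO wells and 100% = unlabeled Bim-BH3 peptide competitor; inhibitors lower millipolarization by displacing the labeled peptide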
IDE act – activators of human insulin-degrading enzyme in cells; P14735; HEK cells, FAbeta-B cleavage, fluorescence polarization; 0% vehicle, 100% cell-free pure enzyme wells; activation, % at 5.96 µM; 340,000 compounds, 0.073% hits;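 active = activation above the mean of all tested compounds plus 3 SD, set per screening campaign, cut at about 17% in these data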
GLD-1 TGE inh – GLD-1-TGE RNA interaction inhibition (C. elegans); AID 2280; Q17339; purified GLD-1 + fluorescein TGE RNA, fluorescence polarization; 320,000 compounds, 0.44% hits; inhibition, % at 5.96 µM;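 active = percent inhibition above a per-plate cutoff, the plate mean of test compounds plus 3 SD, cut at about 30% in these data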;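 also: 0% = DMSO wells with GLD-1 and probe and 100% = wells lacking GLD-1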
MCL1-BIM inh – disrupts human MCL1 binding to BIM-BH3 peptide; Q07820; GST-MCL1 / FITC-Bim-BH3 fluorescence polarization; inhibition, % at 10.9 µM; 320,000 compounds, 0.68% hits; AID 2057;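 active = inhibition above the mean inhibition of all tested compounds plus 3 SD, set per campaign, cut at about 40% in these data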;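 also: 0% = DMSO wells and 100% = unlabeled Bim-BH3 peptide control; higher means more loss of mP so more displacement of Bim peptide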
MEX-5 binding – C. elegans MEX-5 TCR-2 RNA binding activity; MEX-5/FITC-TCR2 RNA binding, fluorescence polarization; stronger effect = lower value; activity score (negative = inhibition of binding), % at 10 µM; 300,000 compounds, 0.38% hits; Q9XUB2; AID 1832;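 active = inhibition past about -25% in most replicates, and total fluorescence under double the plate's negative control median, limit read from the data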;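 also: 0% = DMSO and -100% = 5 µM competing unlabeled TCR2 RNA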
Target sequence (Q9XUB2 whole entry, looked up): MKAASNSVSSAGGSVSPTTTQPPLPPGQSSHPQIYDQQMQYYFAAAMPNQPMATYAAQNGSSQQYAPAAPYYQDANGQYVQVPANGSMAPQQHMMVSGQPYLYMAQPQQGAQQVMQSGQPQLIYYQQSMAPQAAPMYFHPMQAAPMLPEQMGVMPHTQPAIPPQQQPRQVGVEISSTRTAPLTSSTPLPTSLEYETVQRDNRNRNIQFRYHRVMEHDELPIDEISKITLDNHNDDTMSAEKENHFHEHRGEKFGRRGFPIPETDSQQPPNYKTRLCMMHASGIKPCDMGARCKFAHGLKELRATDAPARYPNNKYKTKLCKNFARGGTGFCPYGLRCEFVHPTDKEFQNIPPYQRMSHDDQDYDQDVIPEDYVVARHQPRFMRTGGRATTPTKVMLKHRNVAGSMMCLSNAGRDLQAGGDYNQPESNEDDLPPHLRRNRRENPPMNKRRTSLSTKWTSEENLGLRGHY
IDE inh – inhibits human insulin-degrading enzyme in HEK cells; P14735; FAbetaB cleavage, fluorescence polarization; inhibition, % at 5.59 µM; 320,000 compounds, 0.41% hits;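 active = percent inhibition above the average of all tested compounds plus 3 SD, set per screening campaign, cut at about 16% in these data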;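 also: IDE supplied by intact live HEK cells; FP after avidin binding of uncleaved biotin substrate so inhibition keeps polarization high; 0% = DMSO wells and 100% = 60 µM reference IDE inhibitor Ii1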
* marks the source's active call; other numbers are inactive results; · = no result given.

SMILES | Bcl-xL primary | IDE act | GLD-1 TGE inh | MCL1-BIM inh | MEX-5 binding | IDE inh
COC(=O)c1cc2ccccn2c2c(C(=O)OC)c(C(=O)OC)cc1-2 | 21 | 0 | 7 | 21 | 0 | 1
CN(C)c1ccc(NC(=O)CN2CCc3ccccc3C2)cc1 | 5 | 3 | -1 | 6 | -2 | 2
CCOC(=O)c1c(N)sc(=S)c2c1CCC2 | 37* | 3 | 23 | 46* | -9 | 6
O=C(O)CCCN1C(=O)/C(=C/c2ccc(-c3nc4ccccc4s3)o2)SC1=S | 10 | 0 | -9 | 16 | -29* | 3
CCN(CC)C(=O)c1sc2nc(-c3cccs3)cc(-c3cccs3)c2c1N | 1 | 2 | -12 | 2 | -33* | 1
COc1ccc(/C(C)=N/NC(=O)c2ccncc2)cc1 | -11 | 1 | 0 | -13 | 2 | -6
O=[N+]([O-])c1cccc(-c2cn3nc(-c4ccccc4)c(-c4ccccc4)nc3n2)c1 | -2 | 1 | 1 | -3 | -44* | 8
CCN(CC)S(=O)(=O)c1cccc(N=NC2=C(O)CCCC2=O)c1 | 4 | 2 | 5 | 5 | 1 | -5
CNC(=O)c1cc(C(=O)c2ccc(C(F)(F)F)cc2)c[nH]1 | 3 | 1 | 1 | 5 | 2 | -1
COc1ccc2c(c1OC)C(=O)N1C(C(=O)O)Cc3c([nH]c4ccccc34)C21 (stereo not given) | 48* | 1 | 21 | 47* | -10 | 0
O=C(CCCN1C(=O)/C(=C\c2cccs2)SC1=S)Nc1cccc(C(=O)O)c1 | 1 | -2 | 21 | 13 | 0 | 7
Cn1c(COc2ccc(Cl)cc2)nnc1SCC(=O)NC1CCCC1 | -2 | 7 | 5 | -3 | -1 | -1
Cc1ccc2c(c1)[C@H]1[C@H](CO2)[C@H](c2ccccc2)[C@]2(C)C(=O)N(Cc3ccc(F)cc3)CC(=O)N12 | · | 5 | 52* | · | · | 11
COc1ccc(OCC(=O)Nc2c(C)ccc3nsnc23)cc1 | 7 | 4 | 5 | 9 | 1 | 1
Cc1c(N2C(=O)C3C4C=CC(C4)C3C2=O)c(=O)n(-c2ccccc2)n1C (stereo not given) | 1 | 3 | -6 | 4 | -4 | 0
Oc1ccccc1N=Cc1c(O)ccc2oc3c(c12)CCCC3 | 14 | -3 | 38* | 15 | -4 | 3
Cc1cccc(NC(=O)CCc2nc3sc4c(c3c(=O)[nH]2)CCCC4)n1 | 1 | -6 | -7 | 13 | 6 | 6
O=C(O)CN1C(=O)/C(=C\c2cc(Br)ccc2OCc2ccccc2Cl)SC1=S | 16 | 0 | 1 | 57* | -2 | 2
O=[N+]([O-])c1ccc(N=Nc2ccc(O)c3ccccc23)cc1 | · | 3 | · | · | · | ·
COCO/C=C(\NC(C)=O)c1ccccc1 | -4 | 31* | 3 | -3 | · | 2
CCOc1ccc(/C=c2\sc3nc(-c4ccco4)nn3c2=O)cc1OCC | 14 | 1 | -7 | 28 | -31* | 3
CCN(CC)C(=O)CSc1nc2c(sc(=S)n2-c2ccccc2)c(=O)n1Cc1ccco1 | 50* | -3 | -1 | 5 | 1 | 5
CC1(C)CCc2cc(-c3ccnc(=S)[nH]3)ccc2O1 | 8 | -25 | 10 | -1 | 1 | 26*
CC(=O)Nc1ccc(C(=O)NNC(=O)Cc2ccccc2)cc1 | 0 | 7 | 0 | 5 | 1 | -1
FC(F)(F)c1cc(CCN2CCNC[C@@H]2CC2CCCCC2)cc(C(F)(F)F)c1 | · | 23* | 7 | · | · | -3
SMILES | Bcl-xL primary | IDE act | GLD-1 TGE inh | MCL1-BIM inh | MEX-5 binding | IDE inh
COc1ccc(C=C2C(=O)OC(C)(C)OC2=O)cc1OC | 3 | 5 | -1 | 1 | -50* | 3
CN(C)S(=O)(=O)c1ccc(C(=O)NCC2(N3CCCCC3)CCCCC2)cc1 | -12 | 0 | 4 | -23 | 0 | 0
COc1ccc(N/C=C\C(=O)c2ccc(C)cc2)cc1OC | 0 | 0 | -9 | -2 | -48* | 3
O=C(NC1CCCC1)c1cccc2c1C(=O)c1ccc(/C=C/c3ccccc3)cc1S2(=O)=O | 5 | 3 | -4 | 8 | · | 7
CC1CCCc2sc3ncn(N)c(=N)c3c21 (stereo not given) | 2 | 4 | -7 | 5 | -1 | 4
CCOC(=O)/C(C#N)=C/c1ccc(-c2ccsc2C(=O)OC)o1 | -7 | 7 | -1 | -10 | -55* | 2
